Assay results from PubChem BioAssay (NCATS).
Records with an inconclusive call do not appear. A call without a number means that no potency is given here. Calls of active or inactive are those of the source. Unless noted, calls follow the shape of the dose curve; as a rule, active = well fitted inhibition curve with a large enough effect; inconclusive = small, poorly fitted or top-dose-only effect; inactive = no such curve, though single readings can be large or run the other way.

Key:
[1] = qHTS assay for measurement of the activity of small molecule inhibitors on Zika virus induced Caspase-3 activity in human iPSC derived neural progenitor cells (hNPCs) (AID 1224857); also: nearly all actives have a fitted effect of over 65% in size
How it was run: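 After overnight (16–20 h) culture at 350 cells/well, hNPCs get compound, then ZIKV 2 FFU/cell one hour later. Six hours on, Caspase-Glo 3/7 is added and luminescence measured.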

[2] = qHTS assay for measurement of the activity of small molecule inhibitors on Zika virus induced Caspase-3 activity in human astrocytoma cells (AID 1224859)
How it was run: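 Inhibition of Zika-induced caspase-3/7 activity: SNB-19 cells, 1 h compound pretreatment, ZIKV 2 FFU/cell for 6 h at 37 C, Caspase-Glo luminescence read-out.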

[3] = target: Atrial natriuretic peptide receptor 1 (Homo sapiens) (UniProt P16066); test: Natriuretic polypeptide receptor (hNpr1) antagonism - Pilot screen (AID 1347049; calls by dose curve;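 also: HEK293 cells with hNpr1 and GloSensor cGMP luciferase stimulated by 0.1 nM hNppA; agonist-evoked cGMP luminescence read 20 min after hNppA addition; series mostly up to about 58 µM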)
How it was run: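 Cells expressing receptor plus cGMP biosensor are seeded and incubated overnight at 37C, then loaded with GloSensor reagent (2% final) at room temperature for 2 h. Library compounds go on for 30 min. A pre-read precedes agonist (hNppA, 0.1 nM final) and a 20-min readout.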

[4] = target: Atrial natriuretic peptide receptor 2 (Homo sapiens) (UniProt P20594); test: Natriuretic polypeptide receptor (hNpr2) antagonism - Pilot subtype selectivity assay (AID 1347050; calls by dose curve; also: potency is read from the fitted curve at half-maximal effect)
How it was run: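 Read-out: GloSensor luminescence (CCD imager), baseline vs post-stimulation. HEK293 cells expressing hNpr2; compounds pre-incubated 30-50 min at ambient temperature; hNppC 1 nM final, 20 min.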

Atrial natriuretic peptide receptor 1 (Homo sapiens), sequence (P16066 whole entry, looked up): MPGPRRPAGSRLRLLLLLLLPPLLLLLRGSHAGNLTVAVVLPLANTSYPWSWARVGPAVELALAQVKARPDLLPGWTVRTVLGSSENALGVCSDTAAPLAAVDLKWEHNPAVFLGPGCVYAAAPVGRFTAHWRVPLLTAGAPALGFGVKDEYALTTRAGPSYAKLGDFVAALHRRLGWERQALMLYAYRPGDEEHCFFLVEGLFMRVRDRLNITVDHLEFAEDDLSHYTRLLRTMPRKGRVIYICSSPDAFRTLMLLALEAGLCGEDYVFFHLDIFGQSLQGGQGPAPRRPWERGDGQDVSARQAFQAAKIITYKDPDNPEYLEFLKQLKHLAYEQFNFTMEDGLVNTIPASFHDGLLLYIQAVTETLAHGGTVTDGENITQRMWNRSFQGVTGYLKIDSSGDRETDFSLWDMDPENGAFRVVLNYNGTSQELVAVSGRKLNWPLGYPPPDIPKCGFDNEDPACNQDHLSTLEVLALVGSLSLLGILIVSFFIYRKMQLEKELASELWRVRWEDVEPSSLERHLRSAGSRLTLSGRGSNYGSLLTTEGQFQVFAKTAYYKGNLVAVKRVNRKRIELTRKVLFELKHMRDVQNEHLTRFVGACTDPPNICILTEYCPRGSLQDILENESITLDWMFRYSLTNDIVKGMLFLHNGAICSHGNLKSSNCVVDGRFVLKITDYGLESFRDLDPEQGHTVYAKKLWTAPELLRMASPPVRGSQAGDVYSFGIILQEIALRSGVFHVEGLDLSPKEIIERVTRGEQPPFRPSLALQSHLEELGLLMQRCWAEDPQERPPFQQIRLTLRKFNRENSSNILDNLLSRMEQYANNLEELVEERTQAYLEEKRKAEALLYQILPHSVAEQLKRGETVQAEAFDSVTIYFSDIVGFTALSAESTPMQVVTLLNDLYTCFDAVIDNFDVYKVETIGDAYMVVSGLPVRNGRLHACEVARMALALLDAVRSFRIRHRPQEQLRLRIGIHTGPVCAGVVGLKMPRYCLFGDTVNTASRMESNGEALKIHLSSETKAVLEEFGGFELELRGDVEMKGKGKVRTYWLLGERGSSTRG
Atrial natriuretic peptide receptor 2 (Homo sapiens), sequence (P20594 whole entry, looked up): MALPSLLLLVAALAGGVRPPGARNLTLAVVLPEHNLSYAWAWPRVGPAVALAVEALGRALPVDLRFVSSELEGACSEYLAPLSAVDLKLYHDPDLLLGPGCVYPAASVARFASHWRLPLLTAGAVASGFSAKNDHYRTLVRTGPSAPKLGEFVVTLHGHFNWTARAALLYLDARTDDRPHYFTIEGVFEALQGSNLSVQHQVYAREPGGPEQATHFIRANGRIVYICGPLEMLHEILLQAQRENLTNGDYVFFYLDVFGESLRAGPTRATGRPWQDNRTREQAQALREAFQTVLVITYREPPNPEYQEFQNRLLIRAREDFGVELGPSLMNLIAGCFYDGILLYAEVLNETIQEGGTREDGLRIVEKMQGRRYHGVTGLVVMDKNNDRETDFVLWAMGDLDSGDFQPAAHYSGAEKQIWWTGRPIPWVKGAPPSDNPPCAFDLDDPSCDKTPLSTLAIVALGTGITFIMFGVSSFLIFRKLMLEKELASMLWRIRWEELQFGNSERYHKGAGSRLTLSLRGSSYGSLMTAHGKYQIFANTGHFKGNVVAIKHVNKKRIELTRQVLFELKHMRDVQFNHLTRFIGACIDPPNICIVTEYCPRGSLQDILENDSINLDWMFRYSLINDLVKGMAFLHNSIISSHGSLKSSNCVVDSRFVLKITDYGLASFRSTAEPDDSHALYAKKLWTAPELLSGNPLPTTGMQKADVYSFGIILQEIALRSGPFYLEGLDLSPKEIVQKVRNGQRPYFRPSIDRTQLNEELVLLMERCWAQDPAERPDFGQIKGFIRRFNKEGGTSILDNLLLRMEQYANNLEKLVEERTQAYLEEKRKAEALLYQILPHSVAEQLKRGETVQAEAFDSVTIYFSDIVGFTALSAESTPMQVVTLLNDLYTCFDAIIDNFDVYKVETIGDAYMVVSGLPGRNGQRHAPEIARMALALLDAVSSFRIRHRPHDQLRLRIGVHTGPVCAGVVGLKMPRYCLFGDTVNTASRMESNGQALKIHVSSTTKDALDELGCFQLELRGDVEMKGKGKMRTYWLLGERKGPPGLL

SMILES | Potency [1] | Potency [2] | Potency [3] | Potency [4]
CCn1c(=O)[nH]c2cc(Cl)c(Cl)cc21 | inactive | inactive | inactive | inactive
C[N+](C)(C)CC=O | inactive | inactive | inactive | inactive
O=c1cc(O)cc(/C=C/c2ccc(O)c(O)c2)o1 | inactive | inactive | inactive | inactive
Cc1cccc(C2CN(C)CCc3c2cc(O)c(O)c3Cl)c1 (stereo not given) | inactive | inactive | inactive | inactive
O=C(O)c1cccnc1C(=O)O | inactive | inactive | inactive | inactive
CCCCC[C@H](CC(=O)NO)C(=O)N[C@H](C(=O)N1CCC[C@H]1CO)C(C)C | inactive | inactive | inactive | inactive
COC(=O)C(C)(N)Cc1ccc(O)cc1 (stereo not given) | inactive | inactive | inactive | inactive
CC(C)C[C@H](NC(=O)C1OC1C(=O)O)C(=O)NCCCCN=C(N)N (stereo not given in full) | inactive | inactive | inactive | inactive
NCCC1CCCC(CCN)N1 (stereo not given) | inactive | inactive | inactive | inactive
O=c1[nH]ccc2c(O)cccc12 | inactive | inactive | inactive | inactive
O=[N+]([O-])c1cccc2c(Br)[nH]nc12 | inactive | inactive | inactive | inactive
NS(=O)(=O)c1cccc2c1c([N+](=O)[O-])cc1nc(O)c(O)nc12 | inactive | inactive | inactive | inactive
O=c1oc(Cl)c(Cl)c2ccccc12 | inactive | inactive | – | 13.1 µM (active)
CCC(=O)N1CCN(C(=O)c2ccccc2)CC1 | inactive | inactive | inactive | inactive
CC(/C=C/c1cccc(Oc2ccc(F)cc2)c1)N(O)C(N)=O (stereo not given) | inactive | inactive | inactive | inactive
Cc1cc(Cn2cnc3c2C[C@@H](C(=O)O)N(C(=O)C(c2ccccc2)c2ccccc2)C3)ccc1N | inactive | inactive | inactive | inactive
c1ccc(C2CN3CCSC3=N2)cc1 (stereo not given) | inactive | inactive | inactive | inactive
O=C(O)c1ccccc1Nc1ccccc1 | inactive | inactive | inactive | inactive
CSC(N)=NCCC[C@H](N)C(=O)O | inactive | inactive | inactive | inactive
CNc1cc(NS(=O)(=O)c2ccc(N)cc2)nc(NC)n1 | inactive | inactive | inactive | inactive
C#CC(N)CCC(=O)O (stereo not given) | inactive | inactive | inactive | inactive
COc1cc(CC(=O)O)ccc1O | inactive | inactive | inactive | inactive
COC1(C2=NCCN2)COc2ccccc2O1 (stereo not given) | inactive | inactive | inactive | inactive
CN[C@H](CC(=O)O)C(=O)O | inactive | inactive | inactive | inactive
Cc1ccc([N+](=O)[O-])cc1S(=O)(=O)N(C)C | inactive | inactive | inactive | inactive
NC(=O)c1ccccc1 | inactive | inactive | inactive | inactive
CC1=C(/C=C/C(C)=C/C=C/C(C)=C\C(=O)O)C(C)(C)CCC1 | inactive | inactive | inactive | inactive
C[C@@]1(C2CCCC2)Cc2cc(OCC(=O)O)c(Cl)c(Cl)c2C1=O | inactive | inactive | inactive | inactive
O=C(O)C1=CCCNC1 | inactive | inactive | inactive | inactive
